The target in test [1] is Aryl hydrocarbon receptor (Homo sapiens) (UniProt P35869). In words: qHTS assay to identify small molecule that activate the aryl hydrocarbon receptor (AhR) signaling pathway (AID 743085). Further: nearly all actives have a fitted effect of over 15% in size. Further: potency means the concentration at half of the fitted maximal effect.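 On activation: HG2L7.5c1 human HepG2 liver cells with stably integrated DRE-driven firefly reporter; series mostly up to about 70 µM.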 Summed up:
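HepG2 cells (HG2L7.5c1) stably carrying a firefly luciferase reporter driven by 20 dioxin responsive elements were exposed to compound for 24 h at 37C after a 5 h settling period; luminescence rise (ONE-Glo) indicated activation.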

Test [2] in a line: qHTS assay to identify small molecule that activate the aryl hydrocarbon receptor (AhR) signaling pathway - cell viability counter screen (AID 743086). Further: nearly all actives have a fitted effect of over 45% in size. Further: potency means the concentration at half of the fitted maximal effect. Summed up: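 Cytotoxicity counter screen: CellTiter-Fluor signal (30 min, 37 C) in 4000 HepG2 cells/well carrying the DRE-luciferase reporter, following 24 h compound exposure at 37 C.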
The target in test [3] is Peroxisome proliferator-activated receptor gamma (Homo sapiens) (UniProt P37231). In words: qHTS assay to identify small molecule agonists of the peroxisome proliferator-activated receptor gamma (PPARg) signaling pathway (AID 743094; active means well fitted activation curve with a large enough effect in the signal ratio in the repeat runs, not every such curve was filed as active; the % refers to the signal ratio). Put shortly: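 Cells from the PPARg UAS-bla HEK293H line are plated and incubated 5 h at 37C. Compounds in DMSO are pinned in and left 17 h at 37C. LiveBLAzer B/G substrate is then added for 1 h at room temperature before fluorescence is measured.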
Peroxisome proliferator-activated receptor gamma (Homo sapiens), sequence (P37231 whole entry, looked up): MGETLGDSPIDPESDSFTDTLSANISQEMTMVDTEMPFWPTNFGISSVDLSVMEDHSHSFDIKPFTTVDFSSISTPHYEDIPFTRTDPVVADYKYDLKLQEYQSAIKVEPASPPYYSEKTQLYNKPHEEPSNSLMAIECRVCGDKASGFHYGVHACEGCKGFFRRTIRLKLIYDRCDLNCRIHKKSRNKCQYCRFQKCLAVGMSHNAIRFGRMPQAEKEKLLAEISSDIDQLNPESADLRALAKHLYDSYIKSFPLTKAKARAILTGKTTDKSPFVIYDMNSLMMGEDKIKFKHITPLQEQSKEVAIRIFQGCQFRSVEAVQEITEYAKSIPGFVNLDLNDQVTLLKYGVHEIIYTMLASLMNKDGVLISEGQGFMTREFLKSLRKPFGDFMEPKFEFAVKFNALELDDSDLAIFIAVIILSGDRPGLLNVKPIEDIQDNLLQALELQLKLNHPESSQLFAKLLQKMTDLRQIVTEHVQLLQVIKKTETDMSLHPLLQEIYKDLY
A general note: In qHTS, concentration-response curves come from the screen itself.

Test [4] is described as follows: qHTS assay to identify small molecule antagonists of the peroxisome proliferator-activated receptor gamma (PPARg) signaling pathway - cell viability counter screen (AID 743194). Further: nearly all actives have a fitted effect of over 55% in size. Particulars: Potency: co-treated with 50 nM rosiglitazone. Put shortly: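 Viability was measured as CellTiter-Glo luminescence in GeneBLAzer PPARg UAS-bla HEK293H cells. These cells had been exposed 17 h at 37 C to compounds together with rosiglitazone at 50 nM final, with the beta-lactamase readout taken in the same wells.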

Test [5] can be described thus: qHTS assay for small molecule agonists of the antioxidant response element (ARE) signaling pathway (AID 743202; active means well fitted activation curve with a large enough effect in the signal ratio in the repeat runs, not every such curve was filed as active; the % refers to the signal ratio). Summed up:
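After 16 hours of compound treatment at 37 C, HepG2 cells with a stably integrated ARE-driven beta-lactamase reporter were loaded 2 hours at room temperature with LiveBLAzer B/G FRET substrate and fluorescence intensity measured.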

Test [6] can be described thus: qHTS assay for small molecule activators of the heat shock response signaling pathway - cell viability counter screen (AID 743209). Further: nearly all actives have a fitted effect of over 50% in size. Summed up: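 Cytotoxicity counter screen run in parallel with the HSE beta-lactamase reporter, using the same wells. HeLa HSE-bla cells received compound for 5 h at 37 C; ATP-based CellTiter-Glo luminescence was measured after 30 min at room temperature.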

Test [7] in a line: qHTS assay for small molecule activators of the heat shock response signaling pathway (AID 743210; active means well fitted activation curve with a large enough effect in the signal ratio in the repeat runs, with a control signal flat, not every such curve was filed as active; the % refers to the signal ratio; further: series mostly up to about 63 µM). Summed up:
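Compound exposure lasted 5 h at 37 C in HeLa cells carrying a heat-shock-element-driven beta-lactamase reporter. Read-out: fluorescence intensity after 2.5 h room-temperature loading with LiveBLAzer B/G FRET substrate.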

A short description of test [8]: qHTS assay to identify small molecule agonists of the peroxisome proliferator-activated receptor delta (PPARd) signaling pathway - cell viability counter screen (AID 743211). Further: nearly all actives have a fitted effect of over 55% in size. Summed up: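 PPARd-bla HEK293H cells (UAS-beta-lactamase reporter) were treated with compounds for 17 h at 37 C. Viability was then read in the same wells by CellTiter-Glo luminescence after 30 min at room temperature.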

Test [9] addresses Peroxisome proliferator-activated receptor delta (Homo sapiens) (UniProt Q03181). Nature of the test: qHTS assay to identify small molecule agonists of the peroxisome proliferator-activated receptor delta (PPARd) signaling pathway (AID 743212; calls by dose curve). Put shortly:
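Beta-lactamase reporter readout: a ratiometric FRET signal from the LiveBLAzer substrate after 2 h at room temperature. Compound exposure at 37 °C in PPARδ-bla HEK293H cells driven by an upstream activator sequence.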

For test [10], the target named is Bile acid receptor (Homo sapiens) (UniProt Q96RI1). Nature of the test: qHTS assay to identify small molecule antagonists of the farnesoid-X-receptor (FXR) signaling pathway (AID 743217; active means well fitted inhibition curve with a large enough effect in the signal ratio in the repeat runs, not every such curve was filed as active; the % refers to the signal ratio). Put shortly:
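Cells carrying a UAS-driven beta-lactamase reporter (GeneBLAzer FXR-UAS-bla HEK 293T) were plated and rested 5 h at 37 °C. Compounds in DMSO were added alongside chenodeoxycholic acid agonist at 50 uM final and left 16 h at 37 °C before FRET substrate readout.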

Test [11] is described as follows: qHTS assay to identify small molecule agonists of the farnesoid-X-receptor (FXR) signaling pathway - cell viability counter screen (AID 743218). Further: nearly all actives have a fitted effect of over 45% in size. Summed up: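 Cells were seeded, left 5 h at 37 C and 5% CO2, then dosed with compound in DMSO for 16 h. After the beta-lactamase FRET read, CellTiter-Glo was added and luminescence measured 30 min later.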
Test [12] addresses Bile acid receptor (Homo sapiens) (UniProt Q96RI1). Nature of the test: qHTS assay to identify small molecule agonists of the farnesoid-X-receptor (FXR) signaling pathway (AID 743220; active means well fitted activation curve with a large enough effect in the signal ratio in the repeat runs, not every such curve was filed as active; the % refers to the signal ratio). Summed up:
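FXR-UAS-bla HEK 293T cells carrying a UAS-driven beta-lactamase reporter were plated for 5 h at 37C/5% CO2, then exposed to DMSO-dissolved Tox21 10K compounds for 16 h at 37C. A LiveBLAzer B/G FRET substrate was loaded for 2 h at room temperature before fluorescence reading.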

The nature of test [13]: qHTS assay to identify small molecule antagonists of the farnesoid-X-receptor (FXR) signaling pathway - cell viability counter screen (AID 743221; active means well fitted cell-killing curve with a large enough effect in the repeat runs, not every such curve was filed as active; further: nearly all actives have a fitted effect of over 50% in size). Summed up:
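FXR-UAS-bla HEK 293T cells were treated with test compounds plus chenodeoxycholic acid (50 uM final) for 16 h at 37 C. Cell viability in the same wells was then read as CellTiter-Glo luminescence after 30 min at room temperature.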

The target in test [14] is Vitamin D3 receptor (Homo sapiens) (UniProt P11473). In words: qHTS assay to identify small molecule agonists of the vitamin D receptor (VDR) signaling pathway (AID 743222; calls by dose curve). Summed up: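 Cells carrying a VDR-driven beta-lactamase reporter are seeded at 2,000 per well and rested 4 h. Compounds in DMSO are added for 16 h at 37C, and FRET substrate fluorescence is measured after 2 h at room temperature.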
Vitamin D3 receptor (Homo sapiens), sequence (P11473 whole entry, looked up): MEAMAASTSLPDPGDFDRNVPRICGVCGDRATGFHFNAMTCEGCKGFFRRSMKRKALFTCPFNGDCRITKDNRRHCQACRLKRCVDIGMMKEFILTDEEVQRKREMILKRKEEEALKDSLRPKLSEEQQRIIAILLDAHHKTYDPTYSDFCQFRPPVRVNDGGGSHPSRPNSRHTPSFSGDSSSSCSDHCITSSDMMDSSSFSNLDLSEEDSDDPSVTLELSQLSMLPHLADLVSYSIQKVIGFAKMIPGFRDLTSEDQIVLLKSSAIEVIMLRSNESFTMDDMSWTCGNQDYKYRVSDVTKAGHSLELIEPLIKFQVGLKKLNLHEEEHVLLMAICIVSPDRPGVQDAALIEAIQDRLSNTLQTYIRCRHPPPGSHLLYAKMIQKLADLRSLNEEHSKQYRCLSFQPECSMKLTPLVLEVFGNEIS

Test [15] has the same target. In words: qHTS assay to identify small molecule antagonists of the vitamin D receptor (VDR) signaling pathway (AID 743223; active means well fitted inhibition curve with a large enough effect in the signal ratio in the repeat runs, not every such curve was filed as active; the % refers to the signal ratio). Summed up:
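VDR-bla cells were plated, incubated 4 h at 37C, then given compound and 1alpha,25-dihydroxyvitamin D3 (3 nM final). After 16 h at 37C, LiveBLAzer B/G FRET substrate was added for 2 h at room temperature and fluorescence read.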

Test [16] in a line: qHTS assay to identify small molecule agonists of the vitamin D receptor (VDR) signaling pathway - cell viability counter screen (AID 743224). Further: series mostly up to about 63 µM; nearly all actives have a fitted effect of over 50% in size. Put shortly:
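Cells: VDR-bla, 2,000/well, settled 4 h. Treatment: compounds in DMSO, 16 h, 37C/5% CO2. Readout: CellTiter-Glo luminescence after 30 min RT.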

A short description of test [17]: qHTS assay to identify small molecule antagonists of the peroxisome proliferator-activated receptor delta (PPARd) signaling pathway - cell viability counter screen (AID 743213). Further: nearly all actives have a fitted effect of over 50% in size. Summed up: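 Viability counter-screen, qHTS format: PPARd-bla HEK293H, L165041 300 nM final, 17 h compound exposure at 37 C, CellTiter-Glo luminescence after 30 min RT.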
In test [18] the target is Peroxisome proliferator-activated receptor delta (Homo sapiens) (UniProt Q03181). In words: qHTS assay to identify small molecule antagonists of the peroxisome proliferator-activated receptor delta (PPARd) signaling pathway (AID 743215; active means well fitted inhibition curve with a large enough effect in the signal ratio in the repeat runs, not every such curve was filed as active; the % refers to the signal ratio;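 further: cells stimulated with agonist L165041 at 300 nM final during compound exposure; series mostly up to about 62 µM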). Summed up:
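Cells: HEK293H with a UAS-driven beta-lactamase reporter responsive to PPARd. Compounds were co-added with L165041 (300 nM, final) and incubated 17 h at 37 C before a 2 h room-temperature FRET substrate step and fluorescence reading.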

Test [19] in a line: qHTS assay for small molecule agonists of the antioxidant response element (ARE) signaling pathway - cell viability counter screen (AID 743203; calls by dose curve; further: nearly all actives have a fitted effect of over 55% in size). Summed up: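 Cytotoxicity was tested in parallel with the ARE reporter screen. ARE-bla HepG2 cells were exposed to compounds for 16 hrs, and viability was taken from CellTiter-Glo luminescence.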
In test [20] the target is Peroxisome proliferator-activated receptor gamma (Homo sapiens) (UniProt P37231). In words: qHTS assay to identify small molecule antagonists of the peroxisome proliferator-activated receptor gamma (PPARg) signaling pathway (AID 743191; calls by dose curve; further: series mostly up to about 63 µM; nearly all actives have a fitted effect of over 30% in size). Summed up:
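Beta-lactamase reporter under UAS control in HEK293H PPARg-bla cells; compound treatment 17 h at 37C. Read-out: fluorescence intensity after 1 h room-temperature incubation with LiveBLAzer B/G FRET substrate.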

Inconclusive results are not listed. Calls of active or inactive are those of the source. Unless noted, the call rests on the fitted dose curve; in most records, active means well fitted curve in the direction sought with a large enough effect in the repeat runs; inconclusive means weak or mixed curves; inactive means no such curve, though single readings can be large; an effect the other way counts as inactive or inconclusive.

Peroxisome proliferator-activated receptor delta (Homo sapiens), sequence (Q03181 whole entry, looked up): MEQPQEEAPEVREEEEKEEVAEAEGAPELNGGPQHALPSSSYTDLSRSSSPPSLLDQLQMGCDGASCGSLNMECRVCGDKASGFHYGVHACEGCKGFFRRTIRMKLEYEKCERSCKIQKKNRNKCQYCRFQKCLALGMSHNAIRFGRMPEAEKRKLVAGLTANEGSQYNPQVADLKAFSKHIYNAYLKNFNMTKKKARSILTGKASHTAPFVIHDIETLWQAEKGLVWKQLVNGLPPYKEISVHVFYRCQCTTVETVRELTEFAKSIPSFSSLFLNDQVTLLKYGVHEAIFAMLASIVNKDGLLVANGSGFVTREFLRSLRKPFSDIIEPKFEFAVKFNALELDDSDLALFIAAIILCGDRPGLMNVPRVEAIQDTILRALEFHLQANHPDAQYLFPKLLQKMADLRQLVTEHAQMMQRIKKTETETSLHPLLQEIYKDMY
Aryl hydrocarbon receptor (Homo sapiens), sequence (P35869 whole entry, looked up): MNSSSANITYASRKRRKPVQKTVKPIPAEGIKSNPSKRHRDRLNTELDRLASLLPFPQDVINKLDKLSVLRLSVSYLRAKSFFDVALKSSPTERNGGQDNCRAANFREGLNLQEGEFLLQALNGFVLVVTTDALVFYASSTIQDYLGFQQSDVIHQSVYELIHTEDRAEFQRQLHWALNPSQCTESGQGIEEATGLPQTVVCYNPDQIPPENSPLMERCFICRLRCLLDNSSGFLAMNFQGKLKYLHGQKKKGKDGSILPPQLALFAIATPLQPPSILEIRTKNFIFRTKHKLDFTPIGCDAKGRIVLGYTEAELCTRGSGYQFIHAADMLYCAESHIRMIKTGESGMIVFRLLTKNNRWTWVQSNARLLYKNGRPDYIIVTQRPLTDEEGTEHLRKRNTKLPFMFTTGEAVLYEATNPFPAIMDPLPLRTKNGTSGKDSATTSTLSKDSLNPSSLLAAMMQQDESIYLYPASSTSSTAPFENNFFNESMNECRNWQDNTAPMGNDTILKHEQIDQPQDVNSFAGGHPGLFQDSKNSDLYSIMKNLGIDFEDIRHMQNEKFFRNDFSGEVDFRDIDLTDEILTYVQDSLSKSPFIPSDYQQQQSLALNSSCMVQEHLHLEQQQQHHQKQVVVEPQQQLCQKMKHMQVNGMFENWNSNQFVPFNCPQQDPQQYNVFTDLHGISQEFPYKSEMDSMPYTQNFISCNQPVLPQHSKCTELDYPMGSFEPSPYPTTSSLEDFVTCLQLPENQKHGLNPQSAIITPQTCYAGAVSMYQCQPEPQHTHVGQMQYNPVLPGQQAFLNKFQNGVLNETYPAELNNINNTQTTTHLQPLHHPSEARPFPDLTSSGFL
Bile acid receptor (Homo sapiens), sequence (Q96RI1 whole entry, looked up): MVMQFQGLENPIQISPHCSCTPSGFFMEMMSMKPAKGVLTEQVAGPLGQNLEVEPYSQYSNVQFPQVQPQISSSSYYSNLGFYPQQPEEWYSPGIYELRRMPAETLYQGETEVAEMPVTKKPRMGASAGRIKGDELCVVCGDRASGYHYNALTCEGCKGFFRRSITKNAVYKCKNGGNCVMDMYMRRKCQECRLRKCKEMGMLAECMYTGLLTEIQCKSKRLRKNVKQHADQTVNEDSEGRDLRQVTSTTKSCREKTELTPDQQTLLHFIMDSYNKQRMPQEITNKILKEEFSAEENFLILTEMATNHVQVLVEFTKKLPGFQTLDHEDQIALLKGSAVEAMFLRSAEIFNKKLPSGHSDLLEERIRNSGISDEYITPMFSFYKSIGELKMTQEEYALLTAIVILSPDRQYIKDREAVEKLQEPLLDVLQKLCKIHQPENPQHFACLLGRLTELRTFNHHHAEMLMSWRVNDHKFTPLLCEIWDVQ

Take `CC(C)[C@]12CC(=O)[C@H](C)[C@H]1C2`: the Potency entry in test [1], in [2], in [4], in [5], in test [6] and in [7] was “inactive” each time. In addition, the Potency entry in [8], in test [11], in test [13] and in test [16] was “inactive” each time. The outcome in test [3], in test [9], in test [10], in test [12], in test [14] and in test [15] was inactive.
Take `CCc1cc(OC)c(C[C@H](C)N)cc1OC`: the Potency entry in test [1], in [4], in test [6], in test [7], in test [8] and in [17] was “inactive” each time. In addition, the Potency entry in test [18], in test [11] and in [16] was “inactive” each time. Further, in test [2], the Potency was 63.7 µM (active). The compound was called inactive in test [3], in [9], in test [10], in test [12], in test [14] and in [15].
In the case of `O=C(Cl)CCl`, the Potency entry in test [1], in test [2], in test [4], in [6], in [7] and in test [8] was “inactive” each time. In addition, the Potency result in test [17], in test [18], in test [11], in [13] and in test [16] was “inactive” throughout. In addition, the call in test [3], in [9], in test [10], in test [12] and in test [14] was inactive.
As to `C=C1CC[C@@]2(O)[C@H]3Cc4ccc(O)c5c4[C@@]2(CCN3CC2CC2)[C@H]1O5`, the Potency result in [1], in test [2], in test [4], in [5], in [6] and in test [7] was “inactive” in each case. Also, the Potency entry in test [8], in [17], in test [18], in test [11], in [13] and in test [16] was “inactive” in each case. The compound was called inactive in [3], in [9], in test [14] and in test [15].
Consider `CCN[C@H](C)Cc1cccc(C(F)(F)F)c1`, for which the Potency entry in [1], in test [4], in [19], in [6], in [7] and in test [8] was “inactive” each time. Moreover, the Potency entry in test [17], in test [18], in test [11] and in test [13] was “inactive” throughout. In addition, the outcome in test [3], in test [9] and in [10] was inactive.
With `CCCOc1nn(C(=O)NS(=O)(=O)c2ccccc2C(=O)OC)c(=O)n1C`, the Potency result in test [2], in [20], in [4], in [5], in [19] and in test [6] was “inactive” each time. Further, the Potency result in test [7], in test [8], in test [17], in test [13] and in [16] was “inactive” in each case. Moreover, the outcome in [3], in test [9] and in test [14] was inactive.
With `CCOP(=S)(OCC)Oc1ccc(Cl)cc1Cl`, in test [1], the Potency was 19.3 µM (active). Also, the Potency result in test [2], in test [6], in [7], in test [8], in [17] and in test [18] was “inactive” throughout. For the same compound, the Potency result in test [11], in test [13] and in test [16] was “inactive” in each case. The result in test [3], in test [9], in [14] and in [15] was inactive.
On to `O=P(O)(O)c1ccccc1`, for which the Potency result in test [1], in [2], in test [4], in test [5], in [6] and in test [7] was “inactive” in each case. Besides, the Potency result in test [8], in test [17], in [11], in [13] and in [16] was “inactive” each time. Besides, the outcome in [9], in test [14] and in test [15] was inactive.

Source of the values: PubChem BioAssay (Tox21).
